Assay outcomes from PubChem BioAssay.
Compounds with a hit are over-represented: about 19% of the library has one in this group of screens.
Gal4-VP16 FLuc: VP16 counterscreen qHTS for inhibitors of ROR gamma transcriptional activity. Drosophila S2 Gal4-VP16 UAS-luciferase, luminescence, 20 h. Potency, µM (top dose mostly 53.6 µM), most hits filed as inhibitors. 3.5% of 310,000 active. AID 2546, 2010;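 note: Gal4-VP16 expression switched on by copper sulfate through the metallothionein promoter; nearly all actives have a fitted effect of over 50% in size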
TDP1 cell CPT: qHTS for Inhibitors of human tyrosyl-DNA phosphodiesterase 1 (TDP1): qHTS in cells in presence of CPT. chicken DT40 Tdp1-/-;hTDP1 cells + 20 nM CPT, ATP luminescence, 48 h. Potency, µM (highest dose often 46.2 µM), most hits filed as inhibitors. 12% of 420,000 active. AID 686979, 2013; note: nearly all actives have a fitted effect of over 55% in size
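Chicken DT40 Tdp1-/- cells stably complemented with human TDP1 were seeded at 400 cells/well in medium containing 20 nM camptothecin, exposed to pin-transferred compounds, and grown at 37 °C for at least 48 hr. Viability was read as ATP luminescence.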
RORgamma inh: qHTS for inhibitors of ROR gamma transcriptional activity; Nuclear receptor ROR-gamma (Mus musculus), P51450; Drosophila S2 Gal4-RORgamma UAS-luciferase reporter, 20 h; Potency, µM (doses to about 53.6 µM), usual class: inhibitors; 5.4% of 310,000 active; AID 2551, 2010; note: nearly all actives have a fitted effect of over 60% in size
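Drosophila Schneider cells stably carrying a metallothionein-driven Gal4 DBD–ROR gamma fusion and a UAS-Photinus luciferase reporter were exposed to compound for 1 hr, then induced with copper sulfate (700 uM final) for 20 hr at ambient temperature before luminescence reading.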
DT40 TDP1 no CPT: qHTS for Inhibitors of human tyrosyl-DNA phosphodiesterase 1 (TDP1): qHTS in cells in absence of CPT. DT40 Tdp1-/- hTDP1 cells, no CPT, ATP luminescence, 48 h. Potency, µM (doses to about 46.2 µM), actives largely listed as inhibitors. 15% of 420,000 active. AID 686978, 2013; note: nearly all actives have a fitted effect of over 55% in size
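Growth of hTDP1-complemented DT40 Tdp1-knockout cells is measured by ATP luminescence after at least 48 hr compound exposure at 37 °C, with DMSO substituting for the 20 nM CPT used in the parallel screen.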
TDP1 block: qHTS Assay for Inhibitors of Tyrosyl-DNA Phosphodiesterase (TDP1). AID 485290, 2010. Tyrosyl-DNA phosphodiesterase 1 (Homo sapiens), Q9NUW8. Potency, µM (top dose mostly 130 µM), usual class: inhibitors. 0.28% of 350,000 active. recombinant TDP1, AlphaScreen DNA substrate cleavage; note: nearly all actives have a fitted effect of over 40% in size
Target sequence (Q9NUW8 whole entry, looked up): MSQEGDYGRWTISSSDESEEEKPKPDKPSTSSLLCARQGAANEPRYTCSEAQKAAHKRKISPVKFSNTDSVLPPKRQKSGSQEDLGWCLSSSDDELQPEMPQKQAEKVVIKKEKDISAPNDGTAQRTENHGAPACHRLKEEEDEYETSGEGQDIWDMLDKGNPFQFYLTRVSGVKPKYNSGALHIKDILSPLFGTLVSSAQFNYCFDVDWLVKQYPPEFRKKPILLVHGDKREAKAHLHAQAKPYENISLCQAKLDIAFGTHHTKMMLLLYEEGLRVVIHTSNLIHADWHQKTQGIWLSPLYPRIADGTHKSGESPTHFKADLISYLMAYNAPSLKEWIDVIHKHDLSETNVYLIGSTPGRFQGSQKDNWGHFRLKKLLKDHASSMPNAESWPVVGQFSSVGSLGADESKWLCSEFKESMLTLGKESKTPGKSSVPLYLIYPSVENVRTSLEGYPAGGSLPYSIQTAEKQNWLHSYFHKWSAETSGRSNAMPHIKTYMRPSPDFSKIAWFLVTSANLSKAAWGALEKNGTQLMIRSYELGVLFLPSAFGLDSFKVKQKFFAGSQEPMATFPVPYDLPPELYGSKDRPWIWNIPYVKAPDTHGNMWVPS
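Recombinant E. coli-expressed Tdp1 (1 nM) preincubated with compound 15 min at RT, then 5'-biotin/3'-phosphotyrosine-FITC DNA substrate (15 nM) added for 5 min. AlphaScreen beads (10 ug/ml) added, 10 min RT; tyrosine-FITC cleavage read as signal loss.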
A number is an active result; n = inactive; u = inconclusive; x = no result given; [ ] = remark or other dose. Calls come from the whole dose curve; as a rule, active = well fitted curve in the direction sought with a large enough effect; inconclusive = small, poorly fitted or top-dose-only effect, or another doubt; inactive = no such curve, though single readings can be large; an effect the other way counts as inactive or inconclusive.

SMILES	Gal4-VP16 FLuc	TDP1 cell CPT	RORgamma inh	DT40 TDP1 no CPT	TDP1 block
Cc1ccc(NC(=O)COc2cccc3ccc(C)nc23)c(Br)c1	n	u	n	23µM	n
Cc1ccc(-c2nnc(-c3ccc(NC(=O)c4ccco4)cc3)o2)cc1	n	23µM	u	21µM	n
O=C(COC(=O)c1ccc(O)cc1O)Nc1ccc2ccccc2c1	x	15µM	x	13µM	n
O=C(COC(=O)C1(c2ccccc2F)CCCC1)NCc1cccs1	n	u	n	23.1µM	n
CCOC(=O)c1[nH]cnc1C(=O)O	n	n	n	n	n
CC(C)CN(c1ccccc1)S(=O)(=O)c1nnc(NC(=O)C2CCCCC2)s1	x	5.17µM	x	u	n
Cc1ccc(NC(=S)NCc2ccccc2)cc1C	x	n	x	u	x
Oc1ccc(C=NC2CCCCC2)cc1	n	n	n	n	x
CCCCC(=O)Nc1c(C(=O)N2CCN(c3ccccc3)CC2)oc2ccccc12	x	15µM	x	9.2µM	n
COc1ccc(N2C(=O)C(CC(=O)Nc3ccc(F)cc3)N(CCC3=CCCCC3)C2=O)cc1 (stereo not given)	x	u	x	16µM	n
N#Cc1c(NC(=O)CSc2ncn[nH]2)sc2c1CCCC2	0.11µM	u	0.32µM	u	n
CC(=O)Nc1ccc(NC(=O)C2CCCN(C(=O)c3ccc(Cl)cc3)C2)cc1 (stereo not given)	n	n	n	n	n
Cc1onc(-c2ccccc2)c1C(=O)OCc1nnc(-c2ccc([N+](=O)[O-])cc2)o1	x	u	x	u	n
CCOC(=O)C1=CCN(S(=O)(=O)c2ccc(F)cc2)C1c1cccc(Cl)c1 (stereo not given)	x	n	x	u	x
CC1CCc2c(sc(NC(=O)c3ccccc3)c2C(=O)Nc2ccccc2)C1 (stereo not given)	x	9.2µM	x	20.6µM	n[12.3 µM]
O=C(NC1(C(=O)O)CCCC1)c1ccccc1	x	n	x	n	x
COc1ccc(N2C(=O)CCC(C(=O)N3CCC(C(N)=O)CC3)C2c2ccc(F)cc2)cc1 (stereo not given)	n	n	n	n	n
O=C(C1CCC(CNS(=O)(=O)c2cccs2)CC1)N1CCN(c2ccc(Cl)cc2)CC1 (stereo not given)	u	6.5µM	n	4.1µM	n
CN(C(=O)CSc1nc(-c2ccccc2)cn1N)C(c1ccccc1)c1ccccc1	n	21µM	n	26µM	n
Oc1cccc2ccc(N3CCOCC3)nc12	n	n	n	n	x
CCOc1ccccc1NC(=O)Cn1[nH]c(=O)c2ccccc2c1=O	n	x	n	x	n
Cc1ccccc1NC(=O)c1ccc(F)c(S(=O)(=O)N2CCN(c3ccccn3)CC2)c1	u	28µM	u	11µM	n
CCN(CC)S(=O)(=O)c1cccc(NC(=O)CN2C(=O)NC3(CCOc4ccccc43)C2=O)c1 (stereo not given)	x	16.4µM	x	u	n
CCOC(=O)c1cccc(NC(=O)CN(C)S(=O)(=O)c2cnc[nH]2)c1	n	n	n	n	n
CN(C)CCNc1ccc(CO)c2oc3ccc(O)cc3c(=O)c12	x	0.13µM	x	0.65µM	x
SMILES	Gal4-VP16 FLuc	TDP1 cell CPT	RORgamma inh	DT40 TDP1 no CPT	TDP1 block
CCc1ccc(CNC(=O)c2ccc3c(c2)NC(=O)C(N2CCOCC2)S3)cc1 (stereo not given)	n	23.1µM	n	n	n
CC1=C(C(=O)N2CCCCCC2)CC(CC(=O)NC2CCCCC2)C(=O)N1Cc1ccc(C(C)(C)C)cc1 (stereo not given)	x	14.6µM	x	20.6µM	x
Cc1cc(C(=O)N/N=C/c2cc(Br)cc(Br)c2OC(=O)c2ccccc2)n[nH]1	n	x	n[10 µM]	x	n
CCC1(C)Cc2c(sc3nnn(CC(=O)Nc4ccccc4)c(=O)c23)CO1 (stereo not given)	n	n	n	n	n
CC(=O)c1c(N2CCCC2)nc(=S)n(-c2ccccc2)c1C	n	12µM	n	8.2µM	n
O=C(/C=C\c1ccccc1)NCC(=O)N/N=C/c1ccc(O)cc1O	n	21µM	n	8.2µM	n
Cc1ccc(-n2ncc(C(=O)NCCCN3CCN(C)CC3)c2C2CCN(C(=O)OC(C)(C)C)CC2)c(C)c1	x	u	x	u	n
COc1ccc(C(=O)NCCCCCC(=O)N/N=C/c2ccco2)cc1OC	n	n	n	u	n
CC(=O)NC(NC(=S)Nc1ccc(S(N)(=O)=O)cc1)C(Cl)(Cl)Cl (stereo not given)	n	n	n	n	n
COc1ccc(-c2nnc(-c3ccc(F)cc3)o2)cc1	n	n	n	n	x
CCOC(=O)N(C)c1c(CC)nc2c(OCc3cc(Cl)cc(Cl)c3)cccn12	x	u	x	20.6µM	x
O=C1CC(N2C(=O)/C(=C/C=C/c3ccccc3)SC2=S)C(=O)N1c1ccccc1 (stereo not given)	n	13µM	n	13µM	n
CCOC(=O)c1ccc(N2C(=O)C3CC=CCC3C2=O)cc1 (stereo not given)	x	n	n[0.365 µM]	n	n
O=C(O)CCNS(=O)(=O)c1ccc2c(c1)OCCCO2	n	n	n	n	n
O=c1cc(CN2CCCCC2)nc(C2CC2)[nH]1	n	n	n	n	n
CCC(C)n1c(SCC(=O)NC(=O)c2cccn2C)nc2ccccc2c1=O (stereo not given)	u	u	14µM	u	n
O=C(/C=C/c1ccccc1)NC(=O)c1ccccc1O	u	u	n	u	u
